Compounds with a hit are over-represented: about 15% of the library has one in this group of screens.
Pf growth 48h – Primary qHTS for delayed death inhibitors of the malarial parasite plastid, 48 hour incubation; P. falciparum luciferase growth in erythrocytes, 48 h; AID 504832, 2011; Potency, µM (doses to about 28.7 µM), without a hit: top-dose activity change, negative = inhibition, actives largely listed as inhibitors; 310,000 tested, 5.9% active; also: potency is read from the fitted curve at half-maximal effect; % is scaled to controls: 0 for no effect and ±100 for the full control effect
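First compound was added to culture medium, then infected red cells at 0.1% parasitemia and 2% hematocrit (final). After incubation at 37 C under 5% CO2, luciferase detection reagent was dispensed and light output recorded.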
Pf growth 96h – Primary qHTS for delayed death inhibitors of the malarial parasite plastid, 96 hour incubation. Potency, µM (series often up to 28.7 µM), without a hit: at the top dose activity change, negative = inhibition, most hits filed as inhibitors. P. falciparum luciferase reporter growth, 96 h. AID 504834, 2011. 320,000 tested, 6.9% active; also: potency is read from the fitted curve at half-maximal effect; % is scaled to controls: 0 for no effect and ±100 for the full control effect
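Delayed-death screen, second-generation endpoint: infected erythrocytes, 2% hematocrit, 0.05% parasitemia final; 96 hours at 37 C, 5% CO2; luciferase detection reagent; luminescence decrease equals reduced growth.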
SARS PLpro yeast – qHTS of Yeast-based Assay for SARS-CoV PLP; S. cerevisiae expressing SARS-CoV PLpro, growth rescue; Potency, µM (highest dose often 32.9 µM), for inactives: at the top dose activity, positive = growth rescue, actives largely listed as activators; 330,000 tested, 0.19% active; AID 485353, 2010; calls by dose curve; also: potency is read from the fitted curve at half-maximal effect; 0% is about no effect; nearly all actives have a fitted effect of over 55% in size
HCMV inh – qHTS Assay for inhibitors of the human cytomegalovirus (HCMV); HFF cells, HCMV-luciferase reporter, 72 h; stronger effect = lower value; activity change, negative = inhibition, % at 57.5 µM; 410,000 tested, 4.5% active; AID 1259415, 2018; in the data active = activity change below about -60%; inconclusive = no clear call, values can overlap the other calls; inactive = above about -39%; also: % is scaled to controls: 0 for no effect and ±100 for the full control effect
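Inhibition of viral replication was scored as loss of reporter luminescence in HFFs infected with HCMV-luciferase (MOI 1 PFU/cell) for 72 h; compounds tested at 2 doses, normalized to buffer and Salinomycin controls.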
Sm TGR block – qHTS Assay for the Inhibitors of Schistosoma Mansoni Peroxiredoxins; Schistosoma mansoni thioredoxin glutathione reductase (TGR), Q962Y6; purified TGR, DTNB reduction, TNB absorbance 405 nm; Potency, µM (titrated, usually from 114 µM), inactives show at the highest dose activity change, negative = inhibition, most hits filed as inhibitors; 360,000 tested, 3% active; also: potency is read from the fitted curve at half-maximal effect; % is scaled to controls: 0 for no effect and ±100 for the full control effect; nearly all actives have a fitted effect of over 60% in size
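First, TGR (20 nM dispensed) and NADPH were mixed with compound. Second, a 15 min room-temperature incubation followed. Third, further NADPH and then DTNB were added to start the reaction. Finally, TNB absorbance was monitored kinetically.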
HCV inh – qHTS Assay for Inhibitors of Hepatitis C Virus (HCV); Huh7.5.1 HCVcc-Cre infection, luciferase reporter, 44 h; Potency, µM (series often up to 41.8 µM), without a hit: top-dose activity change, negative = inhibition, usual class: inhibitors; 340,000 tested, 3.4% active; AID 651820, 2012; also: potency is read from the fitted curve at half-maximal effect; % is scaled to controls: 0 for no effect and ±100 for the full control effect
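Compounds are dispensed onto cells plated 4 h earlier at 1,000 per well, with HCVcc-Cre virus (about 0.5 moi) added next. Following 44 h of culture, luminescent signal is measured for 15 sec after 15 min with substrate at room temperature.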
Starred values were filed as active, the others as inactive; ? = inconclusive; . = no result shown; ! = repeats disagree. Unless noted, calls follow the shape of the dose curve; as a rule, active = well fitted curve in the direction sought with a large enough effect; inconclusive = small, poorly fitted or top-dose-only effect, or another doubt; inactive = no such curve, though single readings can be large; an effect the other way counts as inactive or inconclusive.

SMILES	Pf growth 48h	Pf growth 96h	SARS PLpro yeast	HCMV inh	Sm TGR block	HCV inh
O=C(CCCn1ccc2cc(S(=O)(=O)N3CCCC3)ccc21)NCc1ccc(Cl)cc1	.	.	.	-87*	6%	.
Cc1ccc(Cl)cc1N1CCN(Cc2nc3c(c(=O)[nH]c(=O)n3C)n2Cc2ccccc2F)CC1	?	-25%	-2%	-77*	2%	?
Cc1c(/C=N/Nc2nc3ccccc3[nH]2)c2ccccc2n1C	0.52µM*	0.47µM*	-17%	-96*	-5%	?
COc1cc2[nH]c(=S)nc(NC3CCCCCC3)c2cc1OC	?	8%	6%	-74*	1%	?
Cc1ccc(/C=C(\NC(=O)c2ccccc2)C(=O)NC(Cc2ccccc2)C(=O)O)cc1 (configuration not stated)	1%	0.52µM*	1%	-20	-1%	8%
CC(C)(C)n1nnnc1C(c1ccncc1)N(Cc1ccccc1)Cc1ccco1 (configuration not stated)	13µM*	.	-7%	-23	0%	-14%
O=C(N/N=C/c1ccc[nH]1)c1sc2ccccc2c1Cl	?	6.6µM*	-18%	45	5%	?
COc1cc2c(cc1OC)C(C(=O)O)C(c1ccc(C)o1)N(C)C2=O (configuration not stated)	33%	13µM*	8%	?	0%	5%
COc1cc(S(=O)(=O)N2CCOCC2)ccc1NC(=O)CN1c2cccc3cccc(c23)S1(=O)=O	-16%	?	-19%	-20	4%	?
COc1ccccc1-c1cc(NC(=O)COc2ccccc2Cl)n(-c2ccccc2)n1	.	.	.	18	7%	.
Cc1c(C(=O)Nc2ccccc2F)sc2ncn(CC(=O)N3CCOCC3)c(=O)c12	12%	?	-15%	-13	0%	9%
Cc1cc(SCC(=O)NCC2CCCO2)nc2ccccc12 (configuration not stated)	3%	1%	2%	11	-19%	6%
Brc1ccc(-c2csc(NNC3=NCCCCC3)n2)cc1	10µM*	?	-20%	?	-4%	?
COC(=O)c1cccc(C23CC4(C2)[C@H](CN(Cc2ccc(-c5ccccc5)cc2)[C@@H]4c2ccccc2)C3c2ccc(C(F)(F)F)cc2)c1 (some centres not stated)	?	?	0%	-28	-35%	0%
Cc1ccc(C)n1C1C(=O)N(C)c2c(F)cccc21 (configuration not stated)	.	.	.	1	.	.
COc1cc([N+](=O)[O-])cc(/C=N/NC(=O)c2ccc(NC(=O)c3ccc(C)cc3)cc2)c1O	9%	13%	0%	-102*	.	2.5µM*
Cc1ccc(CSC2=Nc3ccccc3C3=NC(CCC(=O)NCc4cccs4)C(=O)N23)cc1 (configuration not stated)	.	.	.	47	0%	.
C/C(=N\N1CCCCC1c1cccnc1)c1c(O)n(C2CCCCC2)c(=S)[nH]c1=O (configuration not stated)	9.3µM*	3.3µM*	-9%	-103*	-11%	?
Cc1cc(C)nc(Nc2ccc(N3CCCC3)cc2)n1	?	.	3%	-38	?	-5%
CCOc1ccc(NC(=O)CSc2ccc(-c3cccnc3)nn2)cc1	-20%	5.9µM*	0%	39	-3%	-7%
CCCCNc1c(-c2cccnc2)nc2nc(C)cc(C)n12	.	.	.	10	.	.
CC(=O)Nc1cc2c(c(Cl)c1Cl)-c1ccccc1C2=O	.	.	.	14	.	?
Cn1c(=O)[nH]c(=O)c2c1nc(N1CCCCC1)n2CCCSc1nnnn1-c1ccccc1	?	?	-21%	40	4%	-1%
CCCCCNC(=O)C(=O)C(=O)c1cc(OC)c(OC)c(OC)c1	.	.	.	18	.	.
CCOC(=O)c1sc(NC(=O)CSc2n[nH]c(-c3ccccc3)n2)c(C#N)c1C	-12%	?	-25%	-32	0%	7%
SMILES	Pf growth 48h	Pf growth 96h	SARS PLpro yeast	HCMV inh	Sm TGR block	HCV inh
CCCOc1ccc(CSc2nc3ccccc3[nH]2)cc1	94%	103%	-12%	-92*	-22%	.
COc1ccc(CN2CC(=O)N(c3ccc(C)cc3C)C2=S)cc1OC	?	?	1%	18	-6%	-15%
O=C(Nc1cccc(C(=O)O)c1)/C(=C\c1ccco1)NC(=O)c1ccc(Br)o1	24%	83%	1%	-9	50µM*	4%
COc1ccc(-c2[nH]c(-c3ccccc3)nc2SCC(=O)Nc2nccs2)cc1	-7%	?	-21%	?	-17%	14µM*
COc1ccc(CCN2CNc3c(c(=O)n(C)c(=O)n3C)C2)cc1	38%	12%	-1%	-15	89µM*	12%
O=C(Nc1nccs1)c1cc(-c2ccco2)nc2ccccc12	9%	23%	16%	17	56µM*	1%
Fc1ccc(Br)cc1C1C=C(c2ccc(Br)cc2)Nc2ncnn21 (configuration not stated)	.	?	-5%	-19	-20%	?
CCc1ccc(C2NC(c3ccc(CC)cc3)C([N+](=O)[O-])C(C)(C)C2[N+](=O)[O-])cc1 (configuration not stated)	?	13µM*	7%	5	8%	25%
CCN(c1ccccc1)S(=O)(=O)c1ccc(NCC2COc3ccccc3O2)nc1 (configuration not stated)	78%	?	-11%	8	6%	11µM*
CCN1C(=O)[C@H]2[C@H]3CN=C(SCc4ccc(C)cc4)N3[C@@](Cc3ccccc3)(C(=O)OC)[C@H]2C1=O	.	.	3%	-8	.	0.32µM*
CC[C@]12c3[nH]c4ccc(Cl)cc4c3CCN1C(=O)[C@@H](CC(=O)NCc1cccc(C(F)(F)F)c1)C[C@@H]2C(=O)N1CCN(C(=O)c2ccco2)CC1	.	.	-2%	-100*	.	32µM*
O=C(Nc1ccc([N+](=O)[O-])cc1)N1CCc2ccccc2C1	?	47%	-19%	6	1%	10µM*
O=C(Nc1nccs1)C1CC(=O)N(Cc2ccco2)C1 (configuration not stated)	1%	-4%	3%	-26	10µM*	19%
COc1ccc(CN2CCN(C(=O)c3ccc(S(=O)(=O)N4CCCCCC4)cc3)CC2)cc1	10µM*	?	0%	-75*	1%	?
